In PubChem BioAssay (EPA / NIEHS) one finds outcome and AC50 data, which are given here for 21 molecules.

Active and inactive are the calls of the source. The calls were made as follows: active = hit-call score of the fitted dose curve at least 0.9, where 1 is the maximum; inactive = score below 0.9.

Tumor necrosis factor (Homo sapiens), sequence (P01375 whole entry, looked up): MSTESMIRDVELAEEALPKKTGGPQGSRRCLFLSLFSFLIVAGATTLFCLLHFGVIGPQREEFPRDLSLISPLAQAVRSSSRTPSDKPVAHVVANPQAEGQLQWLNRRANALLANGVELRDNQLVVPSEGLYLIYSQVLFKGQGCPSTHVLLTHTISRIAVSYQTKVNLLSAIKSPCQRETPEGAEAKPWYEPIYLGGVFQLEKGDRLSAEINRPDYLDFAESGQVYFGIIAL

Read-out in one test: not listed separately
The test can be described thus: BSK_BT_PBMCCytotoxicity: PBMC Cytotoxicity Assessment in the BioMAP Diversity Plus: BT Assay (AID 2284225).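 Also: PBMC viability measured by Alamar Blue dye reduction fluorescence.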 The following applies: primary human B cells with PBMC. The method, boiled down: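 Primary human co-culture of B cells and PBMC, pre-dosed 1 h then activated with SEB and TSST-1. Cytotoxicity is taken from Alamar Blue dye reduction, added for 6 h at the end of a 90 h incubation.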
`CC(C)c1ccc(CO)cc1`: the outcome was inactive.
Still for that read-out and setting: under `CC1(C)Cc2cccc(O)c2O1` stands “inactive”; under `BrCCBr`, “inactive”; under `Nc1cccc2ccccc12`, “inactive”.
On the same count and under the same terms, under `O=[N+]([O-])c1ccc2c3c(cccc13)CC2` stands “inactive”; under `O=C(O)CCC(F)(C(F)(F)F)C(F)(F)F`, “inactive”.
The term AC50 denotes the concentration at which the activity in the assay is half-maximal. On to `COP(=S)(OC)Oc1c(Cl)cc(C)cc1Cl`, for which the AC50 was 14.5 µM (active).
As for `CC(=O)C(Cl)C(=O)N(C)C` (stereo not drawn), the concentration at half-maximal activity (AC50) is 20 µM (active).
Consider `Oc1ccc(-c2ccccc2)cc1`, for which the result was inactive.
As to `OCc1ccco1`, the outcome was inactive.
On the same count and under the same terms, under `CCNc1nc(NC(C)(C)C)nc(SC)n1` stands “inactive”.
The same measure, in the same setting: in the case of `O=C(O)C(F)(F)C(F)(F)C(F)(F)C(F)(F)C(F)(F)C(F)(F)C(F)(F)C(F)(F)C(F)(F)C(F)(F)F` it was “inactive”.
Consider `O=C(OC1CCCCC1)c1ccccc1C(=O)OC1CCCCC1`, for which the AC50 was 34.8 µM (active).
On to `CCOP(=S)(OCC)Oc1ccc(S(C)=O)cc1` (stereo not drawn), for which the result was inactive.
In the case of `CCOP(=S)(OCC)SCCS(=O)(=O)CC`, the result was inactive.
Still for that read-out and setting: in the case of `COC[C@H](C)N(C(=O)CCl)c1c(C)csc1C` it was “inactive”.
Regarding `CCOC(=O)/C=C(C)/C=C/C[C@@H](C)CCCC(C)C`, the concentration at half-maximal activity (AC50) is 23.7 µM (active).
Still for that read-out and setting: in the case of `C(=NC1CCCCC1)=NC1CCCCC1` it was 8.8 µM (active).
Regarding `Oc1c(I)cc(I)cc1I`, the outcome was inactive.
The same measure, in the same setting: under `Nc1ncc([N+](=O)[O-])s1` stands “inactive”.
On the same count and under the same terms, in the case of `O=S(=O)(c1ccc(Cl)cc1)c1ccc(Cl)cc1` it was “inactive”.

Read-out in the next test: Secreted IgG (sIgG), gene 3500
The test is described as follows: BSK_BT_sIgG: BioMAP Diversity Plus: BT Assay for Secreted IgG (sIgG) Biomarker Activity (AID 2284226). The conditions noted are these: primary human B cells with PBMC. Put shortly:
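In this multiplexed co-culture system, ELISA quantifies sIgG 24 h post-treatment. Endpoint analysis uses positive fitting direction, DMSO negative control.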
For the molecule `CC(C)c1ccc(CO)cc1`, the outcome was inactive.
The same measure, in the same setting: in the case of `CC1(C)Cc2cccc(O)c2O1` it was “inactive”; in that of `BrCCBr`, “inactive”; in that of `Nc1cccc2ccccc12`, “inactive”.
In the case of `O=[N+]([O-])c1ccc2c3c(cccc13)CC2`, the result was inactive.
Turning to `O=C(O)CCC(F)(C(F)(F)F)C(F)(F)F`, the outcome was inactive.
Consider `COP(=S)(OC)Oc1c(Cl)cc(C)cc1Cl`, for which the concentration at half-maximal activity (AC50) was 22.9 µM (active).
The same measure, in the same setting: under `CC(=O)C(Cl)C(=O)N(C)C` (stereo not drawn) stands 20 µM (active); under `OCc1ccco1`, 26.1 µM (active); under `CCNc1nc(NC(C)(C)C)nc(SC)n1`, 26.7 µM (active).
As for `O=C(O)C(F)(F)C(F)(F)C(F)(F)C(F)(F)C(F)(F)C(F)(F)C(F)(F)C(F)(F)C(F)(F)C(F)(F)F`, the outcome was inactive.
For `O=C(OC1CCCCC1)c1ccccc1C(=O)OC1CCCCC1`, the concentration at half-maximal activity (AC50) was 34.2 µM (active).
Consider `CCOP(=S)(OCC)Oc1ccc(S(C)=O)cc1` (stereo not drawn), for which the outcome was inactive.
For the molecule `CCOP(=S)(OCC)SCCS(=O)(=O)CC`, the outcome was inactive.
On the same count and under the same terms, in the case of `COC[C@H](C)N(C(=O)CCl)c1c(C)csc1C` it was “inactive”.
For the molecule `CCOC(=O)/C=C(C)/C=C/C[C@@H](C)CCCC(C)C`, the AC50 was 20 µM (active).
Still for that read-out and setting: under `C(=NC1CCCCC1)=NC1CCCCC1` stands 1.82 µM (active).
Take `Oc1c(I)cc(I)cc1I`: the outcome was inactive.
The same measure, in the same setting: in the case of `Nc1ncc([N+](=O)[O-])s1` it was “inactive”; in that of `O=S(=O)(c1ccc(Cl)cc1)c1ccc(Cl)cc1`, “inactive”.

Read-out in the next test: not listed separately
The test can be described thus: BSK_BT_Bcell_Proliferation: Viability Assessment in the BioMAP Diversity Plus: BT Assay for B cell Proliferation (AID 2284227). The following applies: primary human B cells with PBMC. Put shortly:
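Using a human primary B cell–PBMC co-culture, the assay measures total protein by sulforhodamine B absorbance as a gauge of proliferation after 72 h. Analysis followed the positive fitting direction with DMSO as baseline.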
Take `CC(C)c1ccc(CO)cc1`: the outcome was inactive.
In the case of `CC1(C)Cc2cccc(O)c2O1`, the outcome was inactive.
The same measure, in the same setting: in the case of `BrCCBr` it was “inactive”.
For `Nc1cccc2ccccc12`, the concentration at half-maximal activity (AC50) is 20 µM (active).
As to `O=[N+]([O-])c1ccc2c3c(cccc13)CC2`, the result was inactive.
On the same count and under the same terms, under `O=C(O)CCC(F)(C(F)(F)F)C(F)(F)F` stands “inactive”; under `COP(=S)(OC)Oc1c(Cl)cc(C)cc1Cl`, “inactive”.
Turning to `CC(=O)C(Cl)C(=O)N(C)C` (stereo not drawn), the concentration at half-maximal activity (AC50) was 25 µM (active).
For the molecule `Oc1ccc(-c2ccccc2)cc1`, the result was inactive.
In the case of `OCc1ccco1`, the AC50 is 26.7 µM (active).
In the case of `CCNc1nc(NC(C)(C)C)nc(SC)n1`, the outcome was inactive.
The same measure, in the same setting: in the case of `O=C(O)C(F)(F)C(F)(F)C(F)(F)C(F)(F)C(F)(F)C(F)(F)C(F)(F)C(F)(F)C(F)(F)C(F)(F)F` it was “inactive”.
Turning to `O=C(OC1CCCCC1)c1ccccc1C(=O)OC1CCCCC1`, the AC50 was 31.7 µM (active).
Consider `CCOP(=S)(OCC)Oc1ccc(S(C)=O)cc1` (stereo not drawn), for which the result was inactive.
On the same count and under the same terms, in the case of `CCOP(=S)(OCC)SCCS(=O)(=O)CC` it was “inactive”.
Same read-out and setting: in the case of `COC[C@H](C)N(C(=O)CCl)c1c(C)csc1C` it was “inactive”.
On to `CCOC(=O)/C=C(C)/C=C/C[C@@H](C)CCCC(C)C`, for which the AC50 was 27 µM (active).
Still for that read-out and setting: in the case of `C(=NC1CCCCC1)=NC1CCCCC1` it was 5.75 µM (active).
As to `Oc1c(I)cc(I)cc1I`, the result was inactive.
The same measure, in the same setting: under `Nc1ncc([N+](=O)[O-])s1` stands “inactive”; under `O=S(=O)(c1ccc(Cl)cc1)c1ccc(Cl)cc1`, “inactive”.

Read-out in a further test: Tumor necrosis factor (Homo sapiens) (UniProt P01375)
The test is described as follows: BSK_BT_xTNFa: BioMAP Diversity Plus: BT Assay for Tumor necrosis factor alpha (TNF-alpha) Biomarker Activity (AID 2284230). The following applies: primary human B cells with PBMC. Put shortly: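 Endpoint derived in the positive direction versus DMSO vehicle. Cells: B cells together with PBMC, exposed 24 h before TNF-alpha in the medium was read on the Luminex xMAP platform.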
For `CC(C)c1ccc(CO)cc1`, the result was inactive.
On the same count and under the same terms, under `CC1(C)Cc2cccc(O)c2O1` stands “inactive”; under `BrCCBr`, “inactive”.
On the same count and under the same terms, in the case of `Nc1cccc2ccccc12` it was “inactive”; in that of `O=[N+]([O-])c1ccc2c3c(cccc13)CC2`, “inactive”; in that of `O=C(O)CCC(F)(C(F)(F)F)C(F)(F)F`, “inactive”.
`COP(=S)(OC)Oc1c(Cl)cc(C)cc1Cl`: the outcome was inactive.
As to `CC(=O)C(Cl)C(=O)N(C)C` (stereo not drawn), the half-maximal activity concentration (AC50) is 29.6 µM (active).
For `Oc1ccc(-c2ccccc2)cc1`, the result was inactive.
On the same count and under the same terms, under `OCc1ccco1` stands “inactive”.
Consider `CCNc1nc(NC(C)(C)C)nc(SC)n1`, for which the half-maximal activity concentration (AC50) is 20 µM (active).
Consider `O=C(O)C(F)(F)C(F)(F)C(F)(F)C(F)(F)C(F)(F)C(F)(F)C(F)(F)C(F)(F)C(F)(F)C(F)(F)F`, for which the outcome was inactive.
For the molecule `O=C(OC1CCCCC1)c1ccccc1C(=O)OC1CCCCC1`, the AC50 is 32.1 µM (active).
`CCOP(=S)(OCC)Oc1ccc(S(C)=O)cc1` (stereo not drawn): the outcome was inactive.
As to `CCOP(=S)(OCC)SCCS(=O)(=O)CC`, the outcome was inactive.
On the same count and under the same terms, in the case of `COC[C@H](C)N(C(=O)CCl)c1c(C)csc1C` it was “inactive”.
Turning to `CCOC(=O)/C=C(C)/C=C/C[C@@H](C)CCCC(C)C`, the concentration at half-maximal activity (AC50) is 30.6 µM (active).
The same measure, in the same setting: in the case of `C(=NC1CCCCC1)=NC1CCCCC1` it was 10.9 µM (active).
Turning to `Oc1c(I)cc(I)cc1I`, the result was inactive.
Still for that read-out and setting: in the case of `Nc1ncc([N+](=O)[O-])s1` it was “inactive”; in that of `O=S(=O)(c1ccc(Cl)cc1)c1ccc(Cl)cc1`, “inactive”.
